The source of these data is PubChem BioAssay (EPA / NIEHS).

Records with an inconclusive call do not appear. Calls of active or inactive are those of the source. Rule for the calls, unless noted: active = hit-call score of the fitted dose curve at least 0.9, where 1 is the maximum; inactive = score below 0.9.

Test [1] can be described thus: ACEA_ER_80hr: ACEA Biosciences xCELLigence Real-Time Cell Analysis on Estrogen Receptor Agonism for Proliferation (AID 2282667; active = hit-call score of the fitted dose curve at least 0.9, where 1 is the maximum). The note with it: T47D proliferation, impedance (xCELLigence), 80 h. The essentials: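 Real-time impedance growth kinetics of human T-47D breast cells read 80 h after dosing, gain-of-signal fitted relative to DMSO. Compounds: 1:4 serial series, top final concentration 100 uM, n = 2.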

Test [2] is described as follows: ATG_CRE_CIS: Attagene CIS-FACTORIAL HepG2 Assay for human cAMP Responsive Element (CRE) binding protein 3 (AID 2282926). As to conditions: HepG2 CRE cis-reporter, Attagene multiplexed mRNA; actives raise or lower the signal. In outline:
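Multiplexed transcription-unit reporters transfected into HepG2; 24 h dosing; RT-PCR/capillary electrophoresis fluorescence read-out; bidirectional fit vs DMSO.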

Test [3] addresses CCAAT/enhancer-binding protein beta (Homo sapiens) (UniProt P17676). As to the kind of experiment: ATG_C_EBP_CIS: Attagene CIS-FACTORIAL HepG2 Assay for human CCAAT/Enhancer Binding Protein (C/EBP) beta (AID 2282927). As to conditions: HepG2 Attagene cis-factorial transcription factor reporter; actives raise or lower the signal. The essentials: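 Endogenous C/EBPb-driven reporter transcripts measured in transfected human HepG2 cells at 24 h via RT-PCR and capillary electrophoresis of labelled fragments. Activity fitted in both directions relative to DMSO baseline.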

A short description of test [4]: ATG_CMV_CIS: Attagene CIS-FACTORIAL HepG2 Assay for human CMV (Internal Marker) (AID 2282928).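 Note: endpoint acts as a background internal control marker rather than a target.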 As to conditions: HepG2 CMV promoter reporter, transcription factor profiling; actives raise or lower the signal. The essentials:
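After transient transfection of HepG2 with reporter transcription units driven by cis-regulatory promoters, cells receive test chemical for 24 h. Labeled reporter amplicons, digested with HpaI, are sized and quantified by capillary electrophoresis against DMSO.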

Test [5] can be described thus: ATG_DR4_LXR_CIS: Attagene CIS-FACTORIAL HepG2 Assay for human Liver X Receptor (LXR), DR4 submotif (AID 2282929). As to conditions: HepG2 Attagene DR4 cis-reporter, mRNA transcription; actives raise or lower the signal. In outline: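 Transiently transfected HepG2 liver cells; cis-regulated reporters; 24 h dosing. RT-PCR plus CE read-out of reporter mRNA. DMSO baseline, bidirectional curve fitting.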

Test [6] addresses Aryl hydrocarbon receptor (Homo sapiens) (UniProt P35869). As to the kind of experiment: ATG_Ahr_CIS: Attagene CIS-FACTORIAL HepG2 Assay for human Aryl Hydrocarbon Receptor (Ahr) (AID 2282930). The note with it: HepG2 AhR cis-factorial reporter transcription; actives raise or lower the signal. In outline:
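Reporter mRNA levels, quantified by RT-PCR and fluorescent capillary electrophoresis, reflect endogenous AhR transcriptional activity in HepG2 cells carrying transfected cis-promoter reporter constructs. Readout at 24 h post-dose; gain or loss fitted against DMSO baseline.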

Test [7] can be described thus: ATG_AP_1_CIS: Attagene CIS-FACTORIAL HepG2 Assay for human Activator Protein 1 (AP-1) (AID 2282931). As to conditions: HepG2 Attagene cis-factorial AP-1 reporter mRNA; actives raise or lower the signal. In outline: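 We transfected HepG2 cells transiently with a set of cis-regulated reporter transcription units, dosed them for 24 h, and quantified reporter mRNA via RT-PCR and capillary electrophoresis, scoring gain or loss of signal relative to DMSO.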

Test [8] in a line: ATG_AP_2_CIS: Attagene CIS-FACTORIAL HepG2 Assay for human Activator Protein 2 (AP-2) (AID 2282932). The note with it: HepG2 AP-2 cis-reporter, Attagene transcription factor profiling; actives raise or lower the signal. The essentials: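 Step one: transient transfection of HepG2 with reporter transcription units. Step two: 24 h chemical exposure. Step three: RNA extraction, RT-PCR, labelled fragment analysis by capillary electrophoresis; DMSO serves as baseline.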

The nature of test [9]: ATG_BRE_CIS: Attagene CIS-FACTORIAL HepG2 Assay for human Bone Morphogenetic Protein (BMP) Response Element (BRE) (AID 2282933). As to conditions: HepG2 BMP response element reporter, Attagene transcription factor profiling; actives raise or lower the signal. The essentials:
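Fluorescence-labelled reporter cDNA fragments, separated by capillary electrophoresis, gave the signal for this component of a 52-readout multiplex. HepG2 cells were transfected, exposed to chemicals for 24 h, and compared with DMSO using bidirectional fitting.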

The target of test [10] is Retinoic acid receptor alpha (Homo sapiens) (UniProt P10276). Description: ATG_DR5_RAR_CIS: Attagene CIS-FACTORIAL HepG2 Assay for human Retinoic Acid Receptor Alpha (RARE), DR5 submotif (AID 2282934). The note with it: HepG2 Attagene cis-factorial RARE DR5 reporter, mRNA; actives raise or lower the signal. In outline:
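Reporter transcripts from a DR5-regulated unit, measured via RT-PCR plus capillary electrophoresis, reflect endogenous RAR activity in transiently transfected human HepG2 liver cells. Exposure lasted 24 h; gain or loss of signal scored against DMSO.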

Test [11] has as its target Transcription factor E2F1 (Homo sapiens) (UniProt Q01094). Description: ATG_E2F_CIS: Attagene CIS-FACTORIAL HepG2 Assay for human E2F Transcription Factor 1 (AID 2282935). As to conditions: HepG2 Attagene cis-reporter, E2F reporter RNA transcripts; actives raise or lower the signal. In outline: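 Total RNA from 24 h-treated, reporter-transfected HepG2 cells undergoes DNase I treatment, oligo(dT) reverse transcription, PCR and 6-FAM primer extension before capillary electrophoresis.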

Test [12] is described as follows: ATG_E_Box_CIS: Attagene CIS-FACTORIAL HepG2 Assay for human Enhancer Box (E-box) (AID 2282936). The note with it: HepG2 E-box cis-reporter transcription, actives raise or lower the signal. In outline:
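DMSO served as negative control and baseline for bidirectional fitting. Human hepatoma HepG2 cells, transiently transfected with cis-reporter constructs, were dosed 24 h; reporter mRNA read by RT-PCR and capillary electrophoresis.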

A short description of test [13]: ATG_M_61_CIS: Attagene CIS-FACTORIAL HepG2 Assay for M61 Transcription Factor (Internal Marker) (AID 2282937). The note with it: HepG2 Attagene CIS-FACTORIAL M61 internal marker reporter; actives raise or lower the signal. The essentials: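 Multiplexed reporter mRNA assay, HepG2 human hepatoma cells, 24 h treatment. Signal: FAM-labelled, HpaI-digested RT-PCR fragments by CE. Fit: bidirectional, baseline DMSO.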

Test [14] in a line: ATG_EGR_CIS: Attagene CIS-FACTORIAL HepG2 Assay for human Early Growth Response 1 (EGR1) (AID 2282938). As to conditions: HepG2 Attagene CIS-FACTORIAL EGR reporter mRNA; actives raise or lower the signal. In outline: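 Multiplexed cis-reporter system in human hepatoma HepG2 cells, transiently transfected. Cells are dosed for 24 h; reporter transcripts are amplified, fluorescently tagged and sized by capillary electrophoresis, with DMSO as negative control.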

Test [15] is described as follows: ATG_M_19_CIS: Attagene CIS-FACTORIAL HepG2 Assay for M19 Transcription Factor (Internal Marker) (AID 2282939). The note with it: HepG2 Attagene CIS-FACTORIAL M19 internal marker reporter; actives raise or lower the signal. In outline: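 HepG2, MRTU transient transfection, 24 h dosing. Total RNA → RT-PCR → 6-FAM primer extension → HpaI digest → CE fluorescence. Bidirectional curve fit, DMSO negative control.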

Test [16] can be described thus: ATG_ERE_CIS: Attagene CIS-FACTORIAL HepG2 Assay for Estrogen Response Element (ERE) (AID 2282940). As to conditions: HepG2 ERE cis-reporter, Attagene RNA transcript; actives raise or lower the signal. The essentials: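 After a 24 h chemical treatment, RNA from reporter-transfected HepG2 cells is reverse-transcribed, PCR-amplified and fluorescently labelled. Fragments separated by capillary electrophoresis give reporter signal; DMSO serves as negative control.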

Test [17] in a line: ATG_Ets_CIS: Attagene CIS-FACTORIAL HepG2 Assay for human Erythroblast Transformation Specific (ETS) (AID 2282941). As to conditions: HepG2 ETS cis-reporter transcription, actives raise or lower the signal. In outline: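 Human HepG2 hepatoma cells were transiently transfected with promoter-driven reporter constructs and treated for 24 hours. Reporter transcripts were quantified by RT-PCR with fluorescent primer extension; bidirectional curve fitting used DMSO as reference.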

For test [18], the target named is Hepatocyte nuclear factor 3-beta (Homo sapiens) (UniProt Q9Y261). Description: ATG_FoxA2_CIS: Attagene CIS-FACTORIAL HepG2 Assay for human Forkhead box A2 (FOXA2) (AID 2282942). As to conditions: HepG2 cis-reporter transcription factor activity, 24 h; actives raise or lower the signal. The essentials: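 Multiplexed cis-element reporter assay in transiently transfected HepG2. Twenty-four hours post-dosing, RNA was reverse-transcribed, amplified, FAM-labelled, HpaI-digested and separated by CE. Activity gain or loss relative to DMSO.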

Test [19] in a line: ATG_FoxO_CIS: Attagene CIS-FACTORIAL HepG2 Assay for human Forkhead box O (FoxO) (AID 2282943). The note with it: HepG2 Attagene cis-reporter, FoxO element, mRNA; actives raise or lower the signal. In outline: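 Endogenous transcription factor activity read from multiplexed cis-promoter reporter transcripts in transiently transfected HepG2, 24 h after dosing. Reporter RNA measured via RT-PCR plus capillary electrophoresis of FAM-labeled products; gain or loss relative to DMSO.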

Test [20] can be described thus: ATG_GATA_CIS: Attagene CIS-FACTORIAL HepG2 Assay for human GATA Binding Protein (AID 2282944). The note with it: HepG2 GATA cis-element reporter, Attagene multiplex mRNA; actives raise or lower the signal. The essentials: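 Cells: HepG2, transiently transfected with cis-regulated reporter transcription units. Exposure: 24 h. Detection: RT-PCR plus capillary electrophoresis of FAM-labeled fragments. Analysis: bidirectional, DMSO as baseline.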

Sequence of Transcription factor E2F1 (Homo sapiens) (Q01094 whole entry, looked up): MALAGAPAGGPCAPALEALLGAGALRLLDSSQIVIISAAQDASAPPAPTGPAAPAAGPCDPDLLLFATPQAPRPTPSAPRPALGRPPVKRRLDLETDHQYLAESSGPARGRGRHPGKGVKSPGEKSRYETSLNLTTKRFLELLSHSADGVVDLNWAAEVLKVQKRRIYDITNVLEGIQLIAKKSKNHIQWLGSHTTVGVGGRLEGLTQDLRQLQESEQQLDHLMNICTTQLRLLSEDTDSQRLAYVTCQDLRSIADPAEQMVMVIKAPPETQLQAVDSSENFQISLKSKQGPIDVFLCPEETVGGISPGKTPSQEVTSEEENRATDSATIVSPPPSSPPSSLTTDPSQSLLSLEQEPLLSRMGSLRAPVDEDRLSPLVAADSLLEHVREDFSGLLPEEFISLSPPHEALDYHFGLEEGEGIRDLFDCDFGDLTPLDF
Sequence of CCAAT/enhancer-binding protein beta (Homo sapiens) (P17676 whole entry, looked up, the tested form may be a part): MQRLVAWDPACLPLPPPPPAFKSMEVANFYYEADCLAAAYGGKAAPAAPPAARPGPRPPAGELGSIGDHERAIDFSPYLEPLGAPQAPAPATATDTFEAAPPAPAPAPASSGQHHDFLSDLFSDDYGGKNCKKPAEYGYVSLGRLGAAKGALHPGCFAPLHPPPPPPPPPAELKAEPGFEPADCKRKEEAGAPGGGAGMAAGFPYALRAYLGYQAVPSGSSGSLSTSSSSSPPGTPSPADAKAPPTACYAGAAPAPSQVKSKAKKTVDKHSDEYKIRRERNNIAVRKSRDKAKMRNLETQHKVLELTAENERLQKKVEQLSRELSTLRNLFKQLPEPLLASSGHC
Sequence of Retinoic acid receptor alpha (Homo sapiens) (P10276 whole entry, looked up): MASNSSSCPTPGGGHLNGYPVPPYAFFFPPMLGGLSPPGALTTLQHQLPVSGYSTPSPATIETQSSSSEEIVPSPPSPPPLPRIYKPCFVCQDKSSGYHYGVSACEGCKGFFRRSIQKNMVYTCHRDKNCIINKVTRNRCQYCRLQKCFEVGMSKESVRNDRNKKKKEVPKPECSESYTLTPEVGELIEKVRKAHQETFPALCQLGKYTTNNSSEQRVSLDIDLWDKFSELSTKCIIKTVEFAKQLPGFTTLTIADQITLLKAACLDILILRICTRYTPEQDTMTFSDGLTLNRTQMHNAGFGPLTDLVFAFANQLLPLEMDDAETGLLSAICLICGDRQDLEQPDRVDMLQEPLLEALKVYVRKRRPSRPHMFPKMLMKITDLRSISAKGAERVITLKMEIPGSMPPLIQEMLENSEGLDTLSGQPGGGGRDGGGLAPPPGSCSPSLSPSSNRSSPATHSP
Sequence of Hepatocyte nuclear factor 3-beta (Homo sapiens) (Q9Y261 whole entry, looked up): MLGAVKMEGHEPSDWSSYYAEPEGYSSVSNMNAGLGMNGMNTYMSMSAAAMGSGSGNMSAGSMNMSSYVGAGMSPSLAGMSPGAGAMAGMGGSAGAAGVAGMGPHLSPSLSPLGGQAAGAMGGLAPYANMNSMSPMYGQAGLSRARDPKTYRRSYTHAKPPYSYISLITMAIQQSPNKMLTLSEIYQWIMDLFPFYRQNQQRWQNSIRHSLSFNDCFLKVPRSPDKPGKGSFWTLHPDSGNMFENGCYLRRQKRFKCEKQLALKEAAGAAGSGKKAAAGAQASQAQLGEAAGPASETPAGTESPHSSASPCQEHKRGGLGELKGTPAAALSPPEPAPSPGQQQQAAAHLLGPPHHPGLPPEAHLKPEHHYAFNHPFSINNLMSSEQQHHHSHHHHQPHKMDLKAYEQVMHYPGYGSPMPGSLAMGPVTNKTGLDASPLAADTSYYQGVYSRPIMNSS
Sequence of Aryl hydrocarbon receptor (Homo sapiens) (P35869 whole entry, looked up): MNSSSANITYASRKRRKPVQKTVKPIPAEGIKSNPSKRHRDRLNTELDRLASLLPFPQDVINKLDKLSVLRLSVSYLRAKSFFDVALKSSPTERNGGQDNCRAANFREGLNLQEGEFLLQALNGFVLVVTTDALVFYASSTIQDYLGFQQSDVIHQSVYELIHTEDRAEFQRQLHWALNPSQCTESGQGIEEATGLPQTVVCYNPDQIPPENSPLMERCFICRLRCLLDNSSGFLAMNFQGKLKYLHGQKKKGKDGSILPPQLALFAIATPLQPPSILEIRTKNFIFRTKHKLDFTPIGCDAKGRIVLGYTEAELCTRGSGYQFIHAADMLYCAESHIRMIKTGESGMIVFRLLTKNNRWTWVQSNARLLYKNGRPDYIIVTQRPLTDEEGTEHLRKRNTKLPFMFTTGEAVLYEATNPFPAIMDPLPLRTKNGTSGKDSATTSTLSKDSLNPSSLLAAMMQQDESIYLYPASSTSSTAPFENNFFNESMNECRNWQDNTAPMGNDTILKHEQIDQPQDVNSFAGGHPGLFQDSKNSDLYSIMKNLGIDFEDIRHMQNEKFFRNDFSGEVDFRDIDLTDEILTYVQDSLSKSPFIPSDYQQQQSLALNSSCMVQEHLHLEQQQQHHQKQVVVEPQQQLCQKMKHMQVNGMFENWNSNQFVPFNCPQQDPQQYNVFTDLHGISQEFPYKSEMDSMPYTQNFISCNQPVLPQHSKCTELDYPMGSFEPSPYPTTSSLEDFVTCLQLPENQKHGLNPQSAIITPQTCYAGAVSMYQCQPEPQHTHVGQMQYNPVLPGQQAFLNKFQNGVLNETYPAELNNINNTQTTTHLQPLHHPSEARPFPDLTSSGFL

As to `C=CC(=O)OCCC(F)(F)C(F)(F)C(F)(F)C(F)(F)F`, the AC50 (in general, the midpoint of the concentration-response curve, whichever way the signal moves) in [1] was 17.1 µM (active); in test [5] it was 94 µM (active); in test [7], 213 µM (active); in test [9], 101 µM (active). Moreover, the compound was classed as inactive in test [2], in [3], in test [4], in test [6], in [8] and in [10]. For the same compound, the compound was called inactive in [11], in [12], in [13], in test [14], in [15] and in test [16]. Further, the outcome in test [17], in test [18], in [19] and in test [20] was inactive.

Regarding `CC(C)CC=C(C=O)c1ccccc1`, the AC50 is 24.1 µM (active) in test [1], 84.9 µM (active) in test [5], 100 µM (active) in [7] and 35.2 µM (active) in [16]. For the same compound, the compound was called inactive in test [2], in test [3], in test [4], in test [6], in test [8] and in test [9]. In addition, the compound was called inactive in [10], in test [11], in test [12], in test [13], in test [14] and in test [15]. Further, the compound was called inactive in test [17], in [18], in test [19] and in test [20].

Regarding `CCN(CCO)S(=O)(=O)C(F)(F)C(F)(F)C(F)(F)C(F)(F)C(F)(F)C(F)(F)C(F)(F)C(F)(F)F`, the call in test [1], in test [3], in test [4], in [5], in test [6] and in test [7] was inactive. Besides, the call in test [8], in [9], in test [10], in test [11], in [12] and in [13] was inactive. The compound was classed as inactive in test [14], in [15], in test [16], in [17], in [18] and in test [19]. In [20], the call was inactive. Moreover, in test [2], the AC50 is 28.9 µM (active).
